Screens: PubChem BioAssay, The Scripps Research Institute Molecular Screening Center
ssDAF-12 act: S. stercoralis DAF-12 activation, primary screen. HEK293 ssDAF-12/GRIP1 lit1-tk-luc reporter, luminescence; % of 3 µM dafachronic acid response. activation, % at 6.8 µM. 370,000 compounds, 1% hits. AID 652126;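 active = activation above the mean over all tested compounds plus 3 SD, cut at about 0.9% in these data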;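 also: 0% = DMSO-only wells and 100% = 3 µM delta7-dafachronic acid wells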
SMARCA2 act: SMARCA2 function activation, primary screen. activation, % at 9.1 µM. MG213 cells, MMTV-luciferase reporter, dexamethasone, overnight. 370,000 compounds, 1% hits. AID 652017; in the data active = activation above about 7.8%;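 also: 0% = vehicle wells and 100% = reference activator wells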
hcDAF12 agonist: activates DAF-12 receptor from parasite H. contortus; HEK293 hcDAF-12 lit1-tk-luc reporter, luminescence; 0% DMSO, 100% Δ7-dafachronic acid; activation, % at 6.8 µM; 370,000 compounds, 1.4% hits; AID 652067;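 active = activation above the mean of all tested compounds plus 3 SD, cut at about 5.5% in these data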;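 also: 100% = response to 3 µM Δ7-dafachronic acid high control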
DAX1 inh-1: inhibitors of DAX1 repression of SF-1 activated StAR promoter | HEK293T StAR-luciferase reporter, SF-1/DAX-1 repression relief | inhibition, % at 6.8 µM | 370,000 compounds, 1.1% hits;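 active = inhibition above the mean over all tested compounds plus 3 SD, cut at about 3.6% in these data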;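 also: 0% = DAX-1 cells with DMSO and 100% = cells lacking DAX-1 with DMSO; higher inhibition means more luminescence from relief of DAX-1 repression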
DAX1 inh-2: NR0B1 (DAX1) inhibition; inhibition, % at 6.75 µM; HEK293 Gal4-DAX1 luciferase reporter, luminescence; P51843; 340,000 compounds, 0.99% hits;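 active = inhibition above the mean over all tested compounds plus 3 SD, cut at about 4.2% in these data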;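 also: 0% = DAX1-transfected cells with DMSO and 100% = empty-vector control cells with DMSO; inhibition shows as a rise in luminescence from relieved DAX1 repression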
Target sequence (P51843 207-470 limits assumed): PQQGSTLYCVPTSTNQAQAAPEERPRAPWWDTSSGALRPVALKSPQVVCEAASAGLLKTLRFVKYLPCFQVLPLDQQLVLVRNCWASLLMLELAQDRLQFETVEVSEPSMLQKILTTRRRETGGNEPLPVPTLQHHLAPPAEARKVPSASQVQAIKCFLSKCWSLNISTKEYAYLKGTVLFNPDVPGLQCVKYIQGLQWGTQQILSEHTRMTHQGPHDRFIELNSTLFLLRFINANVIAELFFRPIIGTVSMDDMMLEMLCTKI
hgDAF-12 ag: activates the H. glycines DAF-12 receptor ligand-binding domain | HEK293 GAL4-hgDAF12 UAS-luciferase reporter, agonist luminescence; normalized to butyrate control | activation, % at 6.8 µM | 370,000 compounds, 1.8% hits;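 active = activation above a cutoff set at the mean of all screened compounds plus 3 SD, cut at about 10% in these data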;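 also: 0% = DMSO wells and 100% = sodium butyrate wells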
* marks the source's active call; other numbers are inactive results; nt = no result given. An excerpt weighted towards active compounds, which were near 4.8% of everything screened.

SMILES	ssDAF-12 act	SMARCA2 act	hcDAF12 agonist	DAX1 inh-1	DAX1 inh-2	hgDAF-12 ag
COC(C(=O)NC1CCCCCCC1)c1ccccc1 (configuration not stated)	-1.4	5.3	-1.1	0.8	-0.3	2.2
Cc1oc2c(C)c3oc(=O)c(CCC(=O)N4C[C@H]5C[C@@H](C4)c4cccc(=O)n4C5)c(C)c3cc2c1C	-1.4	2.5	-3.9	0.6	4.9*	-4.6
COc1ccc(/C=N/NC(=O)CSCC(=O)Nc2ccccc2)cc1	-0.4	1.4	3.7	-0.1	5.0*	-0.7
O=C(NC(=S)Nc1ccc(N2CCCCC2)c(Cl)c1)c1cccs1	-1.9	-0.3	-3.4	-1.5	-1.6	-3.3
O=C1CSC(=S)N1N=Cc1c(O)ccc2ccccc12	1.0*	-1.7	4.1	1.5	3.0	3.9
Cc1ccc(/C(N)=N/OC(=O)CCc2ccccc2)cc1	-0.5	5.4	6.2*	1.0	1.9	4.3
CN1CCc2c(sc(/N=C/c3cc(Cl)ccc3O)c2C#N)C1	-0.3	3.2	2.0	0.7	6.8*	2.8
O=C(O)c1cccnc1Sc1ccccc1	-0.7	-4.5	-1.9	-0.2	1.1	-1.4
Cc1ccccc1C(=O)NC1CCCCN(Cc2cccc(Cl)c2)C1=O (configuration not stated)	1.0*	-2.0	-3.3	-0.6	nt	1.9
Cn1c(-c2ccccc2)cccc1=O	1.3*	-1.5	1.4	-0.1	1.2	0.6
CC1CCc2sc(C(=O)NC3CCCCC3)cc2C1 (configuration not stated)	-1.0	1.3	3.5	2.2	4.0	12.1*
Cc1ccc(CCNC(=O)CC2Oc3ccc(C)cc3NC2=O)cc1 (configuration not stated)	-1.0	0.4	-0.5	0.6	10.7*	2.5
O=C(c1ccc(CS(=O)c2ccccc2Cl)o1)N1CCCCCC1 (configuration not stated)	-1.1	2.2	-0.8	-2.0	1.1	4.2
CCOc1ccc(NC(=O)CNC(=O)c2cccs2)cc1	-1.1	4.8	-0.9	0.7	3.8	4.8
CC(=O)N1CCN(C(=S)NC(=O)c2ccc(S(=O)(=O)N3CCOCC3)cc2)CC1	-1.4	2.2	-4.2	-0.5	4.7*	0.5
COc1cc(NS(=O)(=O)c2ccc(NC(=S)NC(=O)COc3ccccc3OC)cc2)nc(OC)n1	-1.6	3.5	-1.6	-1.3	4.7*	-1.7
O=C(NC1CC1)c1ccc(F)cc1Cl	1.0*	-0.2	-1.4	0.3	0.7	0.1
Cc1[nH]c2ccccc2c1/C=N/NC(=O)Nc1ccccc1	0.7	1.3	6.0*	0.9	3.1	9.2
Cc1cccc(NC(=O)NNC(=O)c2nn(C)cc2Br)c1	-1.3	-1.2	0.5	-0.1	-0.8	-0.5
Cc1ccc(C)c(-n2c(-c3csc(C)c3)n[nH]c2=S)c1	-1.7	1.9	-2.0	-0.8	0.6	1.0
Cc1ccc(SCC(=O)O/N=C(\N)c2cccc([N+](=O)[O-])c2)cc1	-0.1	0.8	0.5	0.1	1.2	-0.2
CCOC(=O)c1cnn(-c2ccccn2)c1N	-0.1	7.9*	5.1	2.6	3.4	5.7
CCCCNC(=O)N(C)c1nc2ccccc2s1	-0.7	5.7	5.8*	3.5	-0.4	8.6
COc1cc(Cl)ccc1OCc1cc(C(=O)N(C)CCc2cnn(C)c2)no1	0.3	0.9	6.1*	2.8	1.3	11.7*
Cc1cccc(NC(=O)CSc2nnc(-c3ccncc3)n2C)c1	-1.5	-1.9	-0.8	0.1	0.1	12.2*
Cc1ccc(CC2CC(=O)N(C(Cc3ccccc3)C(=O)O)C2=O)cc1 (configuration not stated)	-1.7	0.4	-1.5	-0.6	0.0	-2.9
COc1ccccc1OCc1cc(C(=O)N2CCN(C)C(c3ccccc3)C2)no1 (configuration not stated)	-0.2	4.8	2.4	4.2*	1.6	6.6
Cc1csc(NC(=O)c2ccc(C)o2)n1	0.6	1.5	1.5	2.4	1.2	11.8*
COc1cc(NC(=O)COc2ccc(-n3cnnn3)cc2)c(OC)cc1Cl	-1.6	3.2	-0.2	0.6	0.1	0.0
Cc1cccn2c(CN[C@@H]3CCCC[C@H]3c3ccccc3)c(C(=O)N3CCOCC3)nc12	-1.2	0.5	-1.6	0.1	1.3	-1.2
